# Hits are enriched below; roughly 2.4% of the tested compounds scored in any of these assays.
# D2 PAM-1: positive allosteric modulators of human D2 dopamine receptor; P14416; HEK293 T-REx D2, calcium flux, EC20 dopamine potentiation; potentiation, % at 10 µM; hit rate 0.34% among 340,000; AID 485347;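 active = potentiation over 3 SD above the plate norm, cut at about 30% in these data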; note: 0% is about no effect
# Target sequence (P14416 whole entry, looked up): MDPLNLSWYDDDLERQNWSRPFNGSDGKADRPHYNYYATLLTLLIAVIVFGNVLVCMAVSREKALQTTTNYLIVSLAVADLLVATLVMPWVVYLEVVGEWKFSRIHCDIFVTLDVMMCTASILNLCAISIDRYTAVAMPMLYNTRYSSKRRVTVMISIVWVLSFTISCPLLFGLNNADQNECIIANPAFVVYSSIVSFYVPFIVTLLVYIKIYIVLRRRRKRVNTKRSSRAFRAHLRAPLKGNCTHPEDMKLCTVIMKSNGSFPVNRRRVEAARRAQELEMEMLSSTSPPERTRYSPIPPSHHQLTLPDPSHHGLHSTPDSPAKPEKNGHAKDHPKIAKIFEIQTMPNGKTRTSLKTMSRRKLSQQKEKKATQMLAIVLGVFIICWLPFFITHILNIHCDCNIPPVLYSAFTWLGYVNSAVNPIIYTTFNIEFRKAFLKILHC
#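 Potentiation of an EC20 dopamine calcium response measured kinetically over 180 s, after a preceding 180 s compound-only read flagging agonists. Cells: inducible Hek293 Trex D2 line, 4000/well, cultured overnight at 30 C before dye loading.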
# D2 ag-1: agonists of human D2 dopamine receptor; P14416; HEK293 T-REx D2 cells, calcium flux agonist mode; activation, % at 2 µM; hit rate 0.53% among 340,000; AID 485358;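 active = activation over 3 SD above normal in the single-dose calcium agonist read, cut at about 30% in these data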; note: 0% is about no effect
#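 HEK293 Trex D2 cells, tetracycline-induced, o/n 30 C 5% CO2; no-wash Ca dye, RT 30–90 min; 10-cycle baseline, 23 nl cpd added, kinetic Ca read 180 s; agonist hits = positive Ca response.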
# D2 ag-2: agonists of human D2 dopamine receptor (beta-arrestin) | activation, % (concentration not given with the values) | DiscoveRx PathHunter D2 beta-arrestin, luminescence, 90 min; 100% = 57 uM dopamine signal | P14416 | hit rate 0.084% among 360,000; in the data active = activation above about 40%; inconclusive = between about 15% and that limit
#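 DiscoveRx PathHunter D2 beta-arrestin cells (2,100/well) attached overnight, then compound-stimulated 90 min at 37 C in HBSS/10 mM HEPES/0.1% Tween-20 buffer; beta-galactosidase complementation read by luminescence after 1 h at ambient temperature. Dopamine 57 uM final (EC100) as control.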
# D2 PAM-2: positive allosteric modulators of human D2 dopamine receptor; P14416; potentiation, % (test concentration not listed); AID 624464; hit rate 0.23% among 360,000; DiscoveRx D2 beta-arrestin cells, luminescence, 90 min; 100% = 57 uM dopamine signal; in the data active = potentiation above about 50%; inconclusive = mostly about 30% to 49%
#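 D2 cells co-treated with compound plus 50 nM dopamine (EC20) for 90 min at 37 deg C to detect potentiation. Beta-arrestin recruitment was read as enzyme-fragment luminescence after 1 h at ambient temperature. Full response was set by 57 uM dopamine.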
# D2 antag: D2 dopamine receptor (human) antagonism | HEK293 TREx D2 cells, calcium flux, dopamine EC80 | inhibition, % at 10 µM | AID 485344 | P14416 | hit rate 2% among 340,000; in the data active = inhibition above about 30%; inactive = below that, where a call was filed; note: 0% is about no effect
#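 Tetracycline-induced HEK293 T-REx cells expressing D2 force-coupled to calcium signalling were dye-loaded, exposed to compound for 180 s, then challenged with an EC80 of dopamine; calcium flux was followed kinetically for a further 180 s.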
# D3 arrestin ag: D3 receptor agonism confirmed, beta-arrestin readout | shares compounds with D2 ag-1 | DiscoveRx D3 beta-arrestin cells, luminescence, 90 min | Potency, µM (titrated, usually from 76.9 µM), for inactives: at the top dose activation, usual class: activators | hit rate 4% among 2,300;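 note: potency is the fitted concentration of half-maximal effect; 100% = dopamine control response; nearly all actives have a fitted effect of over 70% in size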
# D2 ag-3: D2 receptor agonism, beta-arrestin counterscreen; shares compounds with D2 ag-1; DiscoveRx PathHunter D2 beta-arrestin, luminescence, 90 min; response scale: percent relative to full dopamine signal; Potency, µM (highest dose often 76.9 µM), inactives show top-dose activation, usual class: activators; hit rate 5.9% among 2,300; AID 720507; note: potency is the fitted concentration of half-maximal effect; % of control where 0% means no effect; nearly all actives have a fitted effect of over 70% in size
# The depositor's hits bear a star; ? = inconclusive; . = no result given. Unless noted, calls come from the whole dose curve; as a rule, active = well fitted activation curve with a large enough effect; inconclusive = small, poorly fitted or top-dose-only effect; inactive = flat fitted curve, though single readings scatter.
SMILES,D2 PAM-1,D2 ag-1,D2 ag-2,D2 PAM-2,D2 antag,D3 arrestin ag,D2 ag-3
COc1cccc(CN2CCN(C3CCN(c4cccc(C)c4C)CC3)CC2CCO)c1 (stereo unspecified),-9.3,70.8*,?,14.9,73.0*,?,?
O=C(COc1ccc(F)cc1)Nc1ccc(S(=O)(=O)N(Cc2ccccc2)c2ccccc2)cc1,9.1,-1.6,.,.,.,.,.
N#Cc1ccsc1NC(=O)CN1CCN(c2ccccc2)CC1,-23.8,48.5*,13.0,0.6,22.9,4.8%,18.8%
O=c1cc(CN2CCN(c3ccc(O)cc3)CC2)nc2scc(-c3ccccc3)n12,-7.1,27.7,10.4,-1.2,8.0,35.5µM*,18.4%
c1ccc(CCCN2CCN(c3ccccc3)CC2)cc1,-24.7,13.1,12.1,-5.5,78.9*,4.7%,13.5%
Cc1ccc(S(=O)(=O)NCCc2nnc3ccc(SCC(=O)Nc4ccc(OC(F)(F)F)cc4)nn23)cc1,1.8,-1.0,.,.,.,.,.
COc1ccccc1C(=O)Oc1c(Sc2ccccc2)c(C)nn1C(C)(C)C,-0.3,0.7,.,.,.,.,.
CCc1ccc(CN2CCCC(CCC(=O)N3CCN(c4ccccn4)CC3)C2)o1 (stereo unspecified),-16.7,25.2,0.6,-20.1,-21.7,-14.6%,-1.3%
CN(C(=O)Cn1nc(Cc2cccnc2)c2ccccc2c1=O)c1cccc(C(F)(F)F)c1,0.4,.,.,.,.,.,.
O=C(NCCCN1CCN(c2ccccc2F)CC1)Nc1ccc(F)cc1,-20.4,75.7*,13.5,-4.2,80.7*,-1.0%,?
CCOc1ccccc1NC(=O)Nc1nnc(N2CCCC(C)C2)s1 (stereo unspecified),-9.2,3.2,.,.,.,.,.
COc1ccc(CCNC(=O)c2ccc(Cn3c(=O)c4cccn4c4cccnc43)cc2)cc1OC,-10.2,0.1,.,.,.,.,.
Nc1ccc(C(=O)N/N=C\c2ccc(OC(=O)c3ccccc3Cl)cc2)cc1,11.1,0.7,-1.5,-24.0,32.6*,2.8%,0.9%
COc1ccccc1N1CCN(CCCNC(=O)Nc2ccccc2)CC1,-30.2,86.6*,?,-12.3,101.0*,29.1%,27.8%
O=C(NCc1ccc(Cl)cc1)C1CCN(c2cnccn2)CC1,-17.9,-0.5,-3.2,-2.4,3.8,.,.
Cc1cccc(NC(=O)Cn2c(=O)n(Cc3ccccc3)c(=O)c3oc4ccccc4c32)c1C,3.0,0.7,.,.,.,.,.
COc1cccc(CNC(=O)CCc2nnc3n(CC(C)C)c(=O)c4ccccc4n23)c1,7.1,-0.3,.,.,.,.,.
O=C(NNC(=O)c1ccccc1Br)c1ccccc1Cl,1.6,0.0,1.0,-4.5,1.6,.,.
Cc1cccc(N2C(=O)c3cccc4c(N(C)CCO)ccc(c34)C2=O)c1,1.3,0.0,-9.9,-7.1,7.4,-4.8%,3.5%
Cc1ccc(Oc2cnc3ccccc3n2)cc1,-6.3,1.1,-3.0,-2.5,-3.9,.,.
Cc1c(N=c2scc(-c3ccccc3)n2C)c(=O)n(-c2ccccc2)n1C,-15.9,66.1*,?,-5.5,75.5*,-1.3%,?
Cc1cc(C)c(NC(=O)Cn2cnc3c(oc4ccccc43)c2=O)c(C)c1,-8.0,-0.1,4.9,-5.8,15.6,-1.4%,-1.4%
CCc1ccc(NC(=O)C(=O)NCCN2CCN(C(=O)c3ccco3)CC2)cc1,-22.6,66.9*,?,19.6,1.2,5.01µM*,?
O=C(Nc1cc(-c2ccc(F)c(F)c2)no1)c1ccccc1F,-0.5,-1.7,.,.,.,.,.
CCOC(=O)c1sc(NC(=O)c2ccc(Cl)s2)cc1C,-12.6,0.0,-7.3,-6.7,0.7,.,.
Cc1ccc(NC(=O)CN2C(=O)CCc3cc(S(=O)(=O)N4CCOCC4)ccc32)cc1N(C)C,1.6,1.0,.,.,.,.,.

# Source: PubChem BioAssay (National Center for Advancing Translational Sciences (NCATS))
